In the supplement of paper PMC4466140:

B1: unnamed (peptide)
chain: GPPPPLPPPLFPSSS

These binders were tested against AgAbp1 (assay: SPOT peptide array binding signal intensity (averaged, normalized) (arbitrary units (background-subtracted, floor 0; scale differs between SH3 domains)); higher = stronger binding of the SH3 domain to the peptide).
In short: (§1)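 GST-fused SH3 domains from four yeast species were expressed in E. coli BL21(DE3), purified on glutathione Sepharose and incubated at 10 μg/ml overnight at 4°C in TBS-based blocking buffer on cellulose membranes carrying synthetic 15-mer peptides, with cysteines replaced by serines. Bound protein was detected with anti-GST antibody, an HRP anti-mouse secondary and luminol, then imaged and quantified with Genespotter. Binding signal is the normalized, background-subtracted spot intensity averaged over replicates, in arbitrary units that differ between domains.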

Binder	SPOT peptide array binding signal intensity
B1	≤ 0

What follows are binders tested against AgBbc1 in the same assay as above.
In short: as §1

Binder	SPOT peptide array binding signal intensity
B1	≤ 0

What follows are binders tested against AgBem1-D1 in the same assay as above.
In short: as §1

Binder	SPOT peptide array binding signal intensity
B1	31

Each binder was assayed against AgBzz1-D1 in the same assay as above.
In short: as §1

Binder	SPOT peptide array binding signal intensity
B1	≤ 0

What follows are binders tested against AgBzz1-D2 in the same assay as above.
In short: as §1

Binder	SPOT peptide array binding signal intensity
B1	≤ 0

What follows are binders tested against AgCyk3 in the same assay as above.
In short: as §1

Binder	SPOT peptide array binding signal intensity
B1	≤ 0

These binders were tested against AgFus1 in the same assay as above.
In short: as §1

Binder	SPOT peptide array binding signal intensity
B1	≤ 0

These binders were tested against AgHof1 in the same assay as above.
In short: as §1

Binder	SPOT peptide array binding signal intensity
B1	1830

Each binder was assayed against AgHse1 in the same assay as above.
In short: as §1

Binder	SPOT peptide array binding signal intensity
B1	62.5

Each binder was assayed against AgLsb1 in the same assay as above.
In short: as §1

Binder	SPOT peptide array binding signal intensity
B1	≤ 0

What follows are binders tested against AgLsb4 in the same assay as above.
In short: as §1

Binder	SPOT peptide array binding signal intensity
B1	≤ 0

Each binder was assayed against AgMyo5 in the same assay as above.
In short: as §1

Binder	SPOT peptide array binding signal intensity
B1	1900

The binders below were run against AgNbp2 in the same assay as above.
In short: as §1

Binder	SPOT peptide array binding signal intensity
B1	≤ 0

The binders below were run against AgRvs167 in the same assay as above.
In short: as §1

Binder	SPOT peptide array binding signal intensity
B1	1

These binders were tested against AgSho1 in the same assay as above.
In short: as §1

Binder	SPOT peptide array binding signal intensity
B1	≤ 0

These binders were tested against AgSla1-D1-D2 in the same assay as above.
In short: as §1

Binder	SPOT peptide array binding signal intensity
B1	≤ 0

What follows are binders tested against AgSla1-D3 in the same assay as above.
In short: as §1

Binder	SPOT peptide array binding signal intensity
B1	≤ 0

What follows are binders tested against CaAbp1-D1 in the same assay as above.
In short: as §1

Binder	SPOT peptide array binding signal intensity
B1	1

The binders below were run against CaAbp1-D2 in the same assay as above.
In short: as §1

Binder	SPOT peptide array binding signal intensity
B1	≤ 0

Each binder was assayed against CaBbc1 in the same assay as above.
In short: as §1

Binder	SPOT peptide array binding signal intensity
B1	1

What follows are binders tested against CaBem1-D1 in the same assay as above.
In short: as §1

Binder	SPOT peptide array binding signal intensity
B1	114

What follows are binders tested against CaBzz1-D1 in the same assay as above.
In short: as §1

Binder	SPOT peptide array binding signal intensity
B1	93

What follows are binders tested against CaBzz1-D2 in the same assay as above.
In short: as §1

Binder	SPOT peptide array binding signal intensity
B1	10

These binders were tested against CaCyk3 in the same assay as above.
In short: as §1

Binder	SPOT peptide array binding signal intensity
B1	≤ 0

These binders were tested against CaFus1 in the same assay as above.
In short: as §1

Binder	SPOT peptide array binding signal intensity
B1	≤ 0

The binders below were run against CaHof1 in the same assay as above.
In short: as §1

Binder	SPOT peptide array binding signal intensity
B1	178

Each binder was assayed against CaHse1 in the same assay as above.
In short: as §1

Binder	SPOT peptide array binding signal intensity
B1	1.5

These binders were tested against CaLsb1 in the same assay as above.
In short: as §1

Binder	SPOT peptide array binding signal intensity
B1	≤ 0

What follows are binders tested against CaLsb4 in the same assay as above.
In short: as §1

Binder	SPOT peptide array binding signal intensity
B1	11.5

These binders were tested against CaMyo5 in the same assay as above.
In short: as §1

Binder	SPOT peptide array binding signal intensity
B1	284

Each binder was assayed against CaNbp2 in the same assay as above.
In short: as §1

Binder	SPOT peptide array binding signal intensity
B1	6.5

Each binder was assayed against CaRvs167 in the same assay as above.
In short: as §1

Binder	SPOT peptide array binding signal intensity
B1	7.83

Each binder was assayed against CaRvs167-3 in the same assay as above.
In short: as §1

Binder	SPOT peptide array binding signal intensity
B1	1.5

Each binder was assayed against CaSho1 in the same assay as above.
In short: as §1

Binder	SPOT peptide array binding signal intensity
B1	≤ 0

Each binder was assayed against CaSla1-D1-D2 in the same assay as above.
In short: as §1

Binder	SPOT peptide array binding signal intensity
B1	≤ 0

The binders below were run against CaSla1-D3 in the same assay as above.
In short: as §1

Binder	SPOT peptide array binding signal intensity
B1	≤ 0

These binders were tested against ScAbp1 in the same assay as above.
In short: as §1

Binder	SPOT peptide array binding signal intensity
B1	≤ 0

Each binder was assayed against ScBbc1 in the same assay as above.
In short: as §1

Binder	SPOT peptide array binding signal intensity
B1	≤ 0

Each binder was assayed against ScBem1-D1 in the same assay as above.
In short: as §1

Binder	SPOT peptide array binding signal intensity
B1	≤ 0

These binders were tested against ScBzz1-D1 in the same assay as above.
In short: as §1

Binder	SPOT peptide array binding signal intensity
B1	1.5

The binders below were run against ScBzz1-D2 in the same assay as above.
In short: as §1

Binder	SPOT peptide array binding signal intensity
B1	≤ 0

The binders below were run against ScCyk3 in the same assay as above.
In short: as §1

Binder	SPOT peptide array binding signal intensity
B1	≤ 0

These binders were tested against ScFus1 in the same assay as above.
In short: as §1

Binder	SPOT peptide array binding signal intensity
B1	≤ 0

Each binder was assayed against ScHof1 in the same assay as above.
In short: as §1

Binder	SPOT peptide array binding signal intensity
B1	1900

Each binder was assayed against ScHse1 in the same assay as above.
In short: as §1

Binder	SPOT peptide array binding signal intensity
B1	≤ 0

Each binder was assayed against ScLsb1 in the same assay as above.
In short: as §1

Binder	SPOT peptide array binding signal intensity
B1	288

The binders below were run against ScLsb2 in the same assay as above.
In short: as §1

Binder	SPOT peptide array binding signal intensity
B1	12

What follows are binders tested against ScLsb3 in the same assay as above.
In short: as §1

Binder	SPOT peptide array binding signal intensity
B1	110

Each binder was assayed against ScLsb4 in the same assay as above.
In short: as §1

Binder	SPOT peptide array binding signal intensity
B1	20

These binders were tested against ScMyo3 in the same assay as above.
In short: as §1

Binder	SPOT peptide array binding signal intensity
B1	1490

These binders were tested against ScMyo5 in the same assay as above.
In short: as §1

Binder	SPOT peptide array binding signal intensity
B1	901

What follows are binders tested against ScNbp2 in the same assay as above.
In short: as §1

Binder	SPOT peptide array binding signal intensity
B1	≤ 0

The binders below were run against ScPex13 in the same assay as above.
In short: as §1

Binder	SPOT peptide array binding signal intensity
B1	4060

Each binder was assayed against ScRvs167 in the same assay as above.
In short: as §1

Binder	SPOT peptide array binding signal intensity
B1	32.5

The binders below were run against ScSho1 in the same assay as above.
In short: as §1

Binder	SPOT peptide array binding signal intensity
B1	≤ 0

What follows are binders tested against ScSla1-D1-D2 in the same assay as above.
In short: as §1

Binder	SPOT peptide array binding signal intensity
B1	≤ 0

What follows are binders tested against ScSla1-D3 in the same assay as above.
In short: as §1

Binder	SPOT peptide array binding signal intensity
B1	≤ 0

These binders were tested against SpAbp1-D1 in the same assay as above.
In short: as §1

Binder	SPOT peptide array binding signal intensity
B1	≤ 0

Each binder was assayed against SpBbc1 in the same assay as above.
In short: as §1

Binder	SPOT peptide array binding signal intensity
B1	≤ 0

The binders below were run against SpBzz1-D1 in the same assay as above.
In short: as §1

Binder	SPOT peptide array binding signal intensity
B1	683

These binders were tested against SpBzz1-D2 in the same assay as above.
In short: as §1

Binder	SPOT peptide array binding signal intensity
B1	4.25

The binders below were run against SpCyk3 in the same assay as above.
In short: as §1

Binder	SPOT peptide array binding signal intensity
B1	≤ 0

What follows are binders tested against SpHof1 in the same assay as above.
In short: as §1

Binder	SPOT peptide array binding signal intensity
B1	≤ 0

What follows are binders tested against SpHof1-2 in the same assay as above.
In short: as §1

Binder	SPOT peptide array binding signal intensity
B1	≤ 0

What follows are binders tested against SpHof1-3 in the same assay as above.
In short: as §1

Binder	SPOT peptide array binding signal intensity
B1	≤ 0

What follows are binders tested against SpHse1 in the same assay as above.
In short: as §1

Binder	SPOT peptide array binding signal intensity
B1	40.8

These binders were tested against SpLsb1 in the same assay as above.
In short: as §1

Binder	SPOT peptide array binding signal intensity
B1	184

The binders below were run against SpLsb4 in the same assay as above.
In short: as §1

Binder	SPOT peptide array binding signal intensity
B1	225

Each binder was assayed against SpMyo1 in the same assay as above.
In short: as §1

Binder	SPOT peptide array binding signal intensity
B1	1290

Each binder was assayed against SpNbp2 in the same assay as above.
In short: as §1

Binder	SPOT peptide array binding signal intensity
B1	≤ 0

Each binder was assayed against SpPex13 in the same assay as above.
In short: as §1

Binder	SPOT peptide array binding signal intensity
B1	≤ 0

These binders were tested against SpRvs167 in the same assay as above.
In short: as §1

Binder	SPOT peptide array binding signal intensity
B1	1430

The binders below were run against SpSla1-D1-D2 in the same assay as above.
In short: as §1

Binder	SPOT peptide array binding signal intensity
B1	≤ 0

These binders were tested against SpSla1-D3 in the same assay as above.
In short: as §1

Binder	SPOT peptide array binding signal intensity
B1	≤ 0
